# Results filed as inconclusive are left out. Where a call stands in place of a potency, no number is given. Calls of active or inactive are those of the source. Calls follow the shape of the dose curve; as a rule, active = well fitted activation curve with a large enough effect in the signal ratio in the repeat runs, with a control signal flat (not every such curve was filed as active); inconclusive = weak or mixed curves; inactive = flat fitted curve, though single readings scatter; the % refers to the signal ratio.
# Test: qHTS assay for small molecule activators of the heat shock response signaling pathway (AID 743210);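 also: HeLa cells with beta-lactamase reporter driven by heat shock elements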
# Details: HeLa HSE-bla reporter, beta-lactamase ratio, 5 h; series mostly up to 62.6 µM
# Outline: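 In HSE-bla HeLa cells, 5 h compound incubation (37 C) precedes addition of LiveBLAzer B/G substrate; after 2.5 h at room temperature, fluorescence intensity indicates reporter induction.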
row,SMILES,Potency
1,Cc1ccccc1N1C(=O)c2cc(S(N)(=O)=O)c(Cl)cc2NC1C (centres undefined),inactive
2,Cc1ccc(Nc2nccc(N(C)c3ccc4c(C)n(C)nc4c3)n2)cc1S(N)(=O)=O,inactive
3,Cc1cnc(C)c(C)n1,inactive
4,CC(C)(C)C(=O)O,inactive
5,CCCCC(=O)O[C@]1(C(=O)CO)CC[C@H]2[C@@H]3CCC4=CC(=O)CC[C@]4(C)[C@H]3[C@@H](O)C[C@@]21C,inactive
6,CC(C)c1nnc2ccc(-c3ocnc3-c3cc(F)ccc3F)cn12,inactive
7,CC(=O)[C@H]1CC[C@H]2[C@@H]3C[C@H](C)C4=CC(=O)CC[C@]4(C)[C@H]3[C@@H](O)C[C@]12C,inactive
8,C=CC(=C)CCCC(C)(C)OC(C)=O,inactive
9,Fc1c(F)c(F)c(Br)c(F)c1F,inactive
10,Nc1nc(Cl)nc2c1ncn2[C@@H]1O[C@H](CO)[C@@H](O)[C@@H]1F,inactive
11,CCOC(=O)[C@@H](C)Oc1ccc(Oc2nc3ccc(Cl)cc3o2)cc1,inactive
12,CN(C)C(=O)Nc1ccc(Oc2ccc(Cl)cc2)cc1,inactive
13,CCCCC(CC)CNCC(CC)CCCC (centres undefined),inactive
14,C[Si]1(C)O[Si](C)(C)O[Si](C)(C)O1,inactive
15,Cc1oc(C)c(C(=O)Nc2ccccc2)c1C,inactive
16,COCc1c(C(C)C)nc(C(C)C)c(/C=C/[C@@H](O)C[C@@H](O)CC(=O)O)c1-c1ccc(F)cc1,inactive
17,CCC(C)=O,inactive
18,CC1(C)C(=O)N(Br)C(=O)N1Cl,inactive
19,CCCCCCCCSCCO,inactive

# Source: PubChem BioAssay (Tox21)
